Data as given in PubChem BioAssay AID2314 (National Center for Advancing Translational Sciences (NCATS), 2010).
Among all 300,000 compounds or so, about 37,000 (12%) were called active. Rule as the data show it: active = max response mostly above about 13% (no sharp cut-off); inactive = mostly below about 14%. Many of the other results were omitted from the sample, so actives are more common in it than they were.

Assay: Cycloheximide Counterscreen for Small Molecule Inhibitors of Shiga Toxin; also: read at 38.3 µM for the half of the compounds with a filed dose; 0% is about no effect
Conditions: cell reporter, cycloheximide protein synthesis inhibition counterscreen; hits give high values

Compound | max response
CCCCn1ccnc1C(=O)c1cccc(S(=O)(=O)N2c3ccccc3CC2C)c1 (centres undefined) | -2.53% (inactive)
COc1ccc(/C=N/Nc2nc3ccccc3o2)cc1OC | 32.2% (active)
Cc1cc(OCCOc2cccc3cccnc23)c(C)cc1Cl | 2.3% (inactive)
CCC(=O)N(Cc1cc2ccccc2[nH]c1=O)c1ccc(OC)cc1 | -1.99% (inactive)
CC(=O)Oc1ccc(N(C(C)=O)S(=O)(=O)c2ccc3ccccc3c2)cc1Br | -1.7% (inactive)
COCCOC(=O)c1c(C)oc2cc(Br)c(OCC(N)=O)cc12 | -1.75% (inactive)
Cc1cc(S(=O)(=O)c2cc3ccc(O)c(C)c3oc2=O)ccc1F | -4.92% (inactive)
Cc1cc(SCC(=O)NCCN2C(=O)CSC2=O)nc2ccccc12 | 0.645% (inactive)
NC(=O)C(Cc1ccccc1)NC(=O)C12CC3CC(CC(C3)C1)C2 (centres undefined) | 0.275% (inactive)
O=C(c1cc(-c2ccccc2O)on1)N1CCCC1 | 35% (active)
Cn1c(=NC(=O)C2CC2)sc2cc(F)cc(F)c21 | -0.185% (inactive)
Cc1ccccc1NC(=O)NCC1CCN(Cc2cccc(Cl)c2)CC1 | -4.17% (inactive)
CCOc1ccc(NC(=O)CCS(=O)(=O)c2ccc3c(c2)CCCN3C(=O)CC)cc1 | -2.69% (inactive)
CCC(C)NC(=O)C1c2ccccc2C(=O)N1Cc1ccccc1 (centres undefined) | 7.68% (inactive)
Cc1cccc(C(=O)Nc2ccc(Oc3cnccn3)cc2)c1 | 22.6% (active)
C=CCN1C=C2C(=O)C(C)(OC(=O)CCc3ccccc3)C(=O)C=C2C=C1c1ccc(C#N)cc1 (centres undefined) | -1.82% (inactive)
COc1cc(N2C(=O)CSC2=S)cc(OC)c1OC | -3.84% (inactive)
CCCNC(=O)c1ccc(N2CCC3(CC2)CC(c2ccc(Cl)cc2)=NO3)c([N+](=O)[O-])c1 | -0.889% (inactive)
COc1ccc(NC(=O)Nc2cccc3cccnc23)cc1 | 55.8% (active)
COc1cccc(N(C(=O)c2snc(C(N)=O)c2N)C(C(=O)NCC2CCCO2)c2c[nH]c3ccccc23)c1 (centres undefined) | -2.27% (inactive)
Cc1ccnc(NC(=O)CCNS(=O)(=O)c2ccc(C)c(C)c2)c1 | 47.8% (active)
CC(C)(C)N(Cc1ccccc1)C(=O)c1ccncc1 | -0.936% (inactive)
O=C(NC1CC1)c1ccc(-c2ccccc2)cc1 | 42.7% (active)
CC(=O)N1c2ccc(S(=O)(=O)N(C)CC(=O)N(C)Cc3ccccc3)cc2CC1C (centres undefined) | -2.22% (inactive)
COc1ccc(C(=O)Nc2ccc(NC(=O)C(C)C)nc2)cc1 | 2.34% (inactive)

Compound | max response
Brc1ccc(-c2csc(N/N=C/c3ccc4c(c3)OCO4)n2)cc1 | 17.6% (inactive)
O=C(NNc1ncnc2c1cnn2-c1ccccc1)c1ccco1 | 9.27% (inactive)
COc1cccc(-n2c(SCC(=O)c3c[nH]c4ccccc34)nc3ccccc3c2=O)c1 | -2.32% (inactive)
COc1ccc(OC)c(NC(=O)c2ccc3c(c2)C(=O)N(c2ccc(OC(C)=O)cc2)C3=O)c1 | 2.74% (inactive)
CO/N=C/CC(=O)c1ccc(OC)cc1 | 49.2% (active)
COc1cc(CN2CCC(n3nccc3NC(=O)CCCc3ccccc3)CC2)ccc1O | -1.56% (inactive)
Cc1cc(CN(C)C(=O)c2cc(COc3ccc(C)c(C)c3)on2)n[nH]1 | 46% (active)
O=C(NCCSc1ccccc1)c1ccco1 | 81.7% (active)
C=CCNC(=O)/C=C/c1ccc(C(C)C)cc1 | 57.7% (active)
CC(C)CN(CC(C)C)C(=O)CN1c2cccc3cccc(c23)S1(=O)=O | 0.92% (inactive)
Cc1ccc(N2CCN(c3ccc([N+](=O)[O-])cn3)CC2)c(C)c1 | -4.64% (inactive)
CCN1CCN(CCNC(=O)c2ccc(/C=C3/Sc4ccccc4N(Cc4cccc(C)c4)C3=O)cc2)CC1 | -11.9% (inactive)
Cc1cnc(NC(=O)c2ccc(Cl)nc2)s1 | 43.4% (active)
CC(C)n1c(O)c(N=Nc2ccccn2)c2ccccc21 | 4.74% (inactive)
CC(C)NC(=O)C(c1ccc(F)cc1)N(C(=O)CCC(=O)Nc1ccccn1)c1ccccc1F (centres undefined) | -2.11% (inactive)
COc1cc(C(=O)N2CCN(C/C=C/c3ccccc3)CC2)cc(OC)c1C | -2.42% (inactive)
COc1ccc(C(=O)NNC(=S)NC(=O)c2ccccc2)cc1 | 8.67% (inactive)
Cn1nnc2cc(C(=O)NCCC3=CCCCC3)ccc21 | 36.9% (active)
Cc1ccc2c(c1)N(CC(=O)N(Cc1ccccn1)Cc1ccco1)C(=O)C(C(C)C)O2 (centres undefined) | 8.51% (inactive)
CCCCOC(=O)Nc1nccs1 | 18.8% (inactive)
Cc1cc(NC(=O)COC(=O)c2ccc(F)c(S(=O)(=O)N3CCOCC3)c2)no1 | -2.52% (inactive)
COc1cc(/C=N/NC(=O)c2ccccc2)ccc1OS(=O)(=O)c1ccccc1 | 10% (inactive)
Cc1ccc(NC(=O)c2ccc(Oc3ncccn3)cc2)cc1 | 32.1% (active)
O=C(Nc1ccccc1)OCc1cn(-c2ccc(Cl)cc2)nn1 | -3.74% (inactive)
COc1ccc(NC(=O)NNC(=O)COc2cc(C)c(Cl)c(C)c2)c(OC)c1 | 0.264% (inactive)

Compound | max response
CCOc1ccc(Nc2nc(Cl)nc(N3CCN(c4ccc(OC)cc4)CC3)n2)cc1 | 1.38% (inactive)
COc1ccc(-n2c(SC)nc(O)cc2=O)cc1 | -4.06% (inactive)
O=C(c1c(Cl)cccc1Cl)N1CCN(c2cccc3[nH]ccc23)CC1 | -4.42% (inactive)
CC(C)=C(NC(=O)c1ccccc1)C(=O)N/N=C(\C)c1ccccc1O | 1.01% (inactive)
CCc1cccc(C)c1N1C(=O)CN(Cc2ccccc2)C1=S | -2.45% (inactive)
COc1ccc(Cn2c(O)c(/C=C3/C=CC=N3)c(=O)[nH]c2=O)cc1 | 1.33% (inactive)
C=CCN(c1ccccc1C(=O)NCC(=O)OCC)S(=O)(=O)c1ccc(C)cc1 | -3.9% (inactive)
COc1ccc(CC(=O)Nc2cc(S(=O)(=O)N3CCCCC3)ccc2N2CCN(C)CC2)cc1 | -2.16% (inactive)
Cc1ccc(OCC(=O)NCCCNC(=O)c2cccnc2)cc1C | -4.42% (inactive)
Cc1ccccc1NC(=S)NC(=O)Cc1ccc(Cl)cc1 | -2.71% (inactive)
O=C(Cn1cc(C(=O)c2cccs2)c2ccccc21)NCc1cccs1 | 39% (active)
O=C(O)CCC(=O)N(Cc1ccccc1)Cc1ccccc1 | -1.7% (inactive)
CCCN(CCC)S(=O)(=O)c1ccc(C(=O)N2CC3CCC(CC3)C2)cc1 | -1.36% (inactive)
COc1cccc(-c2nc(CS(=O)(=O)CC(=O)NCCc3ccc(OC)c(OC)c3)c(C)o2)c1 | 16% (inactive)
Cc1cc(C)c(S(=O)(=O)c2cc(F)ccc2C)c(=O)[nH]1 | 2.04% (inactive)
CCOC(=O)C1=C(O)/C(=C/c2ccc(OCC(=O)Nc3ccc(C)cc3)cc2)N=C1C | -7% (inactive)
O=C(Cc1ccc(-n2c(=O)c3sccc3n(Cc3ccc(F)cc3)c2=O)cc1)NCc1ccco1 | -2.83% (inactive)
COc1ccc(-c2csc(NC(=O)COC(=O)c3ccc(Br)o3)n2)cc1 | 33.7% (active)
COc1ccc(-c2noc(C(C)NS(=O)(=O)c3ccc(NC(C)=O)cc3)n2)cc1 (centres undefined) | -8.48% (inactive)
O=[N+]([O-])c1ccc2c(c1)Nc1nc3ccccc3nc1N2 | 22.7% (active)
COc1ccc(CNC(=O)C(Cc2ccccc2)n2cccc2)cc1 (centres undefined) | -3.21% (inactive)
COCCNc1ncnc2c1nc1n2CCCC1 | -3.81% (inactive)
Cc1ccc(-n2c(Cc3cccs3)nnc2SCC(=O)OC(C)C)cc1 | 18.3% (inactive)
CC(NC(=O)COc1ccc(-c2ccccc2)cc1)C1CCCO1 (centres undefined) | 1.81% (inactive)
CCn1cc(C(=O)NCc2ccc(OC)cc2OC)c(=O)c2ccc(C)nc21 | -2.54% (inactive)

Compound | max response
O=C(NC(=S)Nc1ccc(Cl)c(C(=O)O)c1)c1cncc(Br)c1 | 1.31% (inactive)
O=C(Nc1ccccc1N1CCCCC1)c1cccc(F)c1 | 3.77% (inactive)
O=C(N/N=C/c1cccc(OC(=O)c2ccc([N+](=O)[O-])cc2)c1)c1cccnc1 | -7.61% (inactive)
CS(=O)(=O)c1ccc2nc(NC(=O)c3ccc(N4CCCC4=O)cc3)sc2c1 | -2.38% (inactive)
CC(Cc1cccs1)N(Cc1ccc(Cl)cc1)C(=O)c1ccncc1 (centres undefined) | -4.21% (inactive)
CC(=O)N(c1ccc2oc(=O)sc2c1)S(=O)(=O)c1ccc(C)cc1 | -5.66% (inactive)
O=C(NCCc1ccc(Cl)cc1)C1CCCN1C(=O)NCc1ccccc1 (centres undefined) | -1.54% (inactive)
CCOC(=O)c1c(-c2ccccc2)oc2cc(Br)c(O)cc12 | -1.41% (inactive)
O=C(COc1ccc(Cl)cc1)NCCC1=CCCCC1 | -4.36% (inactive)
COc1cc(NC(=O)C2=C(C)OCCS2)c(Cl)cc1C(=O)NCCN1CCN(C)CC1 | -6.54% (inactive)
CCCc1nc2c(c(=O)c3ccccc3n2C)c(=O)n1-c1cc(C)cc(C)c1 | -0.943% (inactive)
O=C(Nc1cccc(Cl)c1)Nc1ccccc1NS(=O)(=O)c1cccs1 | 11% (active)
O=C(Nc1ccc(Br)cc1)c1cc(S(=O)(=O)Nc2ccccn2)ccc1Cl | 0.597% (inactive)
O=C(Nc1cccnc1)c1ccc2c(c1)OCO2 | 19.3% (active)
O=C(C1CC1)N1N=C(c2ccc(Br)cc2)CC1(O)C(F)(F)F (centres undefined) | -6.68% (inactive)
O=C(CSc1cccc[n+]1[O-])c1ccc(Cl)cc1 | 16.8% (active)
C[C@H](NC(=O)c1nc[nH]c1C(=O)NCC(=O)OC(C)(C)C)c1ccccc1 | 3.3% (inactive)
COc1cc(CN2CCCC(C(=O)c3ccc(SC)cc3)C2)cc(Cl)c1O (centres undefined) | 4.43% (inactive)
CCN(CC)C(=O)CSc1nnc(-c2cccc(OC)c2)o1 | 41% (active)
C=CCNC(=O)c1cc(-c2ccccc2O)on1 | 59.8% (active)
O=C(OCC#CCSc1nnc(-c2ccncc2)o1)c1sc2ccccc2c1Cl | -4.75% (inactive)
O=C(NCc1ccc2c(c1)OCO2)C12CC3CC(CC(C3)C1)C2 | -3.3% (inactive)
O=C(c1ccc(F)cc1)N1CCCC(C(=O)N2CCCCC2)C1 (centres undefined) | -3.54% (inactive)
Cc1cc(=O)oc2c3c(cc(OCC(=O)NCc4ccccn4)c12)OC(C)(C)CC3 | -2.86% (inactive)
